Compounds with a hit are over-represented: about 11% of the library has one in this group of screens.
Pf growth 48h = P. falciparum growth inhibition at 48 hours (one generation); Potency, µM (titrated, usually from 28.7 µM), inactives show at the highest dose activity change, negative = inhibition, usual class: inhibitors; P. falciparum luciferase growth in erythrocytes, 48 h; actives 5.9% (n = 310,000); further: on the % scale 0 is the no-effect control and ±100 the full control effect
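Luminescence readout; reporter = integrated firefly luciferase in P. falciparum. RBC culture at 2% hematocrit, 0.1% parasitemia final, 37 C/5% CO2; decreased signal taken as growth inhibition.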
Pf growth 96h = inhibits malaria parasite growth, 96 h. P. falciparum luciferase reporter growth, 96 h. Potency, µM (series often up to 28.7 µM), for the others: at the highest dose activity change, negative = inhibition, hits mostly inhibitors. actives 6.9% (n = 320,000). AID 504834; further: on the % scale 0 is the no-effect control and ±100 the full control effect
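Delayed-death screen, second-generation endpoint: infected erythrocytes, 2% hematocrit, 0.05% parasitemia final; 96 hours at 37 C, 5% CO2; luciferase detection reagent; luminescence decrease equals reduced growth.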
AMA1-RON2 inh = AMA1-RON2 (P. falciparum) interaction inhibition. AlphaScreen AMA1-biotinylated RON2 peptide binding. AID 720542. actives 0.2% (n = 360,000). Potency, µM (titrated, usually from 58.2 µM), without a hit: top-dose activity change, negative = inhibition, hits mostly inhibitors;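 further: 0% = vehicle wells and -100% = peptide control; nearly all actives have a fitted effect of over 45% in size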
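AMA1 (3D7) with his tag at 25 nM final met compounds first, then biotinylated RON2 peptide at 25 nM; detection used donor plus acceptor beads, 10 µg/mL apiece, read by AlphaScreen after 30 min at room temperature.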
Sm TGR inh = blocks Schistosoma mansoni thioredoxin glutathione reductase; Q962Y6; purified TGR, DTNB reduction, TNB absorbance 405 nm; Potency, µM (top dose mostly 114 µM), inactives show at the highest dose activity change, negative = inhibition, actives largely listed as inhibitors; actives 3% (n = 360,000); AID 485364; further: on the % scale 0 is the no-effect control and ±100 the full control effect; nearly all actives have a fitted effect of over 60% in size
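TGR 20 nM + NADPH 100 uM (dispensed conc.), cpd preinc 15 min RT; start with NADPH (500 uM addition) then DTNB (15 mM addition). Kinetic TNB absorbance, 405 nm filter. Four-parameter Hill fit across titration.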
NS1 inh = blocks influenza NS1 protein function; actives 0.4% (n = 270,000); Potency, µM (doses to about 46.1 µM), without a hit: top-dose activity, positive = more growth; calls by dose curve; further: actives are rising curves; nearly all actives have a fitted effect of over 50% in size
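Read-out: OD600 growth recovery of NS1-expressing budding yeast. Cells grown overnight at 30C in -URA glucose medium, washed, resuspended and diluted 1:100 in 2% galactose assay medium, pH 6.0. Same strain lacking NS1 served as positive control.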
The depositor's hits bear a star; ? = inconclusive; . = no result shown; [ ] = dose if it differs, or a comment. Unless noted, the call rests on the fitted dose curve; in most records, active means well fitted curve in the direction sought with a large enough effect; inconclusive means small, poorly fitted or top-dose-only effect, or another doubt; inactive means no such curve, though single readings can be large; an effect the other way counts as inactive or inconclusive. Potency means the concentration at half of the fitted maximal effect.

SMILES | Pf growth 48h | Pf growth 96h | AMA1-RON2 inh | Sm TGR inh | NS1 inh
CC(C(=O)N1c2ccccc2CC1C)N1CCN(S(=O)(=O)c2ccccc2F)CC1 (stereo unspecified) | 13µM* | ? | ? | -9% | .
COc1ccccc1N(C)S(=O)(=O)c1ccc(Cl)c(C(=O)NC2=NCCS2)c1 | -22% | ? | 50% | 5% | .
CC(=O)Nc1ccc(S(=O)(=O)N2CCC3(CC2)OCCO3)cc1 | 20% | 9.3µM* | -5% | 2% | -8%
Cc1ccc([N+](=O)[O-])c(NC2OC(CO)C(O)C2O)c1 (stereo unspecified) | -18% | 5.2µM* | 5% | -5% | .
Cc1sc2ncnc(Sc3nnc4sc5ccccc5n34)c2c1C | 2.9µM* | ? | . | -11% | -4%
CCC(C)(C)n1nnnc1C(c1ccccc1OC)N1CCN(C(=O)c2ccco2)CC1 (stereo unspecified) | 1.9µM* | 14% | -4% | -34% | -7%
Cc1csc(N(C(=O)c2cccc(S(=O)(=O)N3CCCC3)c2)c2ccccc2)n1 | . | ? | -10% | -2% | 9%
OCCC1CN(Cc2ccc(F)cc2Cl)CCN1CCc1ccccc1 (stereo unspecified) | -27% | ? | -2% | 0% | -6%
Nc1ccccc1C(=O)/C=C/c1ccc2c(c1)OCO2 | 221% | 73% | ? | 3% | -6%
CC1(c2ccccc2)NC(=O)N(CC(=O)Nc2ccccc2N2CCCC2)C1=O (stereo unspecified) | ? | -2% | -20% | -4% | .
Cc1ccc(OC(C)C(=O)Nc2cc(C)on2)cc1 (stereo unspecified) | 15% | 4.7µM* | -3% | -29% | -9%
O=C(O)CC1(CC(=O)Nc2ccc3sccc3c2)CCCCC1 | 0% | -8% | 8% | 1% | 3%
O=C(NCCCN1CCOCC1)c1cc2c([nH]c3ccccc32)c(-c2cccc(Br)c2)n1 | 2.3µM* | 3.3µM* | -28% | -7% | -1%
COc1ccc2c(c1)c1c(C)c3cnccc3c(C)c1n2CCCN | . | . | . | . | 0%
CCOC(=O)C(=Cc1ccc(F)cc1)C(=O)OCC | -1% | -18% | . | 16µM* | -118%
COc1ccc(CN2CCCC(CO)(Cc3cccc(Cl)c3)C2)cc1OC (stereo unspecified) | -19% | ? | -13% | 4% | 7%
CC1C/C(=N/N=C2/NC(=O)CS2)CC(C)(C)C1 (stereo unspecified) | -12% | 10µM* | 34% | -2% | -3%
Cc1cc(C)n(CCc2nc(-c3ccc(C)o3)cs2)n1 | . | ? | -1% | 7.9µM* | -6%
Cc1cc(C)c(S(=O)(=O)NCCS(=O)(=O)N2CCN(c3ccccc3)CC2)c(C)c1 | . | . | . | 8% | .
N#CC1=C(N)OC2=C(C(=O)CCC2)C1c1ccccc1 (stereo unspecified) | -1% | ? | 6% | 5% | 1%
CC(C)c1ccccc1OCC(=O)Nc1cc(S(=O)(=O)N2CCOCC2)ccc1N1CCCC1 | 5.2µM* | ? | -26% | -4% | .
C/C(=N\NC(=O)c1cccs1)c1c(O)cc(C)oc1=O | 25% | ? | 138% | -9% | -39%
N#Cc1c(-c2ccc(F)cc2)noc1N | . | . | 0% | -28% | -75%
Cc1ccccc1-n1c(C)cc(/C=C(\C#N)C(=O)NCC2CCCO2)c1C (stereo unspecified) | -77% | 8.3µM* | 3% | -15% | -8%
COC(=O)c1ccc([C@H]2Nc3ccc(S(=O)(=O)Nc4ccc(F)cc4)cc3[C@H]3C=CC[C@H]32)cc1 | . | . | . | 32µM* | .
SMILES | Pf growth 48h | Pf growth 96h | AMA1-RON2 inh | Sm TGR inh | NS1 inh
Cc1cccc(N2C(=O)N3[C@@H]4c5ccccc5OC[C@@H]4[C@@H](c4ccccc4)[C@]3(C)C2=O)c1 | ? | 12µM* | -11% | -21% | 16%
CCN1CCN(Cc2ccc(NC(=O)c3cc(NC(=O)c4cnnc5ccccc45)cc(OC)c3)cc2C(F)(F)F)CC1 | 2.3µM* | 2.9µM* | -25% | 4% | -7%
O=C(Nc1cccc(S(=O)(=O)N2CCCCC2)c1)c1ccc([N+](=O)[O-])o1 | ? | 9.3µM* | 0% | -53% | .
CC(C)C(=O)Nc1cc2c(cc1C(=O)c1ccccc1)OCCO2 | ? | 1.3µM* | 0% | 11% | -4%
COc1ccc(NC(=O)c2c(N)c(C(=O)c3ccc(OC)cc3)n3ccccc23)cc1 | . | . | . | -3% | .
Cc1ccsc1/C=C1\SC(=S)N(CC2CCCO2)C1=O (stereo unspecified) | 27% | 1.3µM* | -21% | . | -2%
COc1ccc(Cc2nnc(NC(=O)c3c(-c4ccccc4)noc3C)s2)cc1OC | ? | 10µM* | . | -4% | -49%
CC(C)C(C(=O)NC1=NCCS1)c1ccc(Cl)cc1 (stereo unspecified) | 3.7µM* | ? | -11% | 5% | .
CCCCNc1nnc(SCC(=O)N2CCN(S(=O)(=O)c3ccc4ccccc4c3)CC2)s1 | . | 5.2µM* | 2% | -14% | -1%
COc1cccc(-n2nc(C(=O)Nc3ccc4c(c3)OCO4)c3ccccc3c2=O)c1 | ? | ? | -1% | 2% | -4%
Cc1ccc(C)c(S(=O)(=O)c2nnn3c2nc(N2CCCCC2)c2sccc23)c1 | . | . | . | 0% | .
Cc1c(N2C(=O)/C(=C/C3CC=CCC3)SC2=S)c(=O)n(-c2ccccc2)n1C (stereo unspecified) | -15% | -4% | -6% | 7.9µM* | 2%
Cc1oc(-c2ccccc2F)nc1CS(=O)(=O)CC(=O)NCCN1CCCC1 | ? | 38% | -7% | -9% | 5%
CCN(CC)C(=O)Cn1c(=O)n(CCc2ccccc2)c(=O)c2ccccc21 | . | . | . | 0% | .
CCCn1c(N)c(C(c2ccc(C(=O)OC)cc2)N2CCN(c3ccccc3)CC2)c(=O)[nH]c1=O (stereo unspecified) | ? | 0% | -15% | ? | -35%
Nc1c(C(=O)CSc2nnnn2-c2ccc(O)cc2)c(=O)[nH]c(=O)n1C1CC1 | 37% | ? | -8% | 1% | .
Cc1cccc(OCC(=O)Nc2nnc(S(=O)(=O)N3CCCCC3)s2)c1 | 19% | 7.4µM* | -22% | 2% | 18%
CC(=O)c1ccc(NC(=O)C2CCCN(c3ncnc4c3nc3n4CCCCC3)C2)cc1 (stereo unspecified) | ? | 6.6µM* | -3% | 17% | -2%
CN(C(=O)c1ccc(NC(=O)Cc2ccc(NC(=O)C3CCN(C(=O)c4ccccc4)CC3)cc2)cc1)C1CCCC1 | . | . | -5% | . | .
O=C(Nc1ccc2oc(-c3cc(Br)ccc3Cl)nc2c1)c1cc2ccccc2o1 | . | . | . | 14% | .
Cc1ccc2c(CNCCc3ccco3)c(C(=O)O)n(Cc3ccc(F)cc3)c2c1 | . | . | . | 40µM* | .
Cc1cc(C)c(S(=O)(=O)NCc2cn3ccccc3n2)c(C)c1 | 0% | 45% | 0% | 0% | 21%
C=CCN=C(NC#N)SCC(=O)NC(C)(C)C | 14% | 6% | 6% | 1% | 0%
